# Where two headings read alike, the source gives them in different places.
# Legend:
# Parameters in all cases: species or system human, MV4-11 + K-562 + COLO205 + SK-N-BE2 + OVCAR-8
# [1] = system: FN3KRP; conditions: read-out: apparent Kd; compound concentrations: 100 nM and 1000 nM (sheet 'Samples'), CATDS: 1; n = 1
# [2] = system: FN3K; conditions: read-out: apparent Kd; compound concentrations: 100 nM and 1000 nM (sheet 'Samples'), CATDS: 0.30544658046652101; n = 1
# [3] = system: ROCK1; conditions: read-out: apparent Kd; compound concentrations: 100 nM and 1000 nM (sheet 'Samples'), CATDS: 0.35168740775253199; n = 1
# [4] = system: ROCK2; conditions: read-out: apparent Kd; compound concentrations: 100 nM and 1000 nM (sheet 'Samples'), CATDS: 0.34690050634706199; n = 1
# [5] = system: FRK; conditions: read-out: apparent Kd, compound concentrations: 100 nM and 1000 nM (sheet 'Samples'), n = 1
# [6] = system: HCK; conditions: read-out: apparent Kd, compound concentrations: 100 nM and 1000 nM (sheet 'Samples'), n = 1
# [7] = system: LCK; conditions: read-out: apparent Kd, compound concentrations: 100 nM and 1000 nM (sheet 'Samples'), n = 1
# [8] = system: LYN; conditions: read-out: apparent Kd; compound concentrations: 100 nM and 1000 nM (sheet 'Samples'), CATDS: 0.140123988269205; n = 1
# [9] = system: MAP2K5; conditions: read-out: apparent Kd, n = 1
# [10] = system: TNK2; conditions: read-out: apparent Kd; compound concentrations: 100 nM and 1000 nM (sheet 'Samples'), CATDS: 0.21718962243178; n = 1
# [11] = system: GAK; conditions: read-out: apparent Kd, n = 1
# [12] = system: NUAK1; conditions: read-out: apparent Kd; compound concentrations: 100 nM and 1000 nM (sheet 'Samples'), CATDS: 0.245714515933597; n = 1
# [13] = system: PLK4; conditions: read-out: apparent Kd; compound concentrations: 100 nM and 1000 nM (sheet 'Samples'), CATDS: 0.36168703025704801; n = 1
# [14] = system: PTK2; conditions: read-out: apparent Kd; compound concentrations: 100 nM and 1000 nM (sheet 'Samples'), CATDS: 0.26626379457403998; n = 1
# [15] = system: NLK; conditions: read-out: apparent Kd; compound concentrations: 100 nM and 1000 nM (sheet 'Samples'), CATDS: 0.239785961160628; n = 1
# [16] = system: RIPK2; conditions: read-out: apparent Kd; compound concentrations: 100 nM and 1000 nM (sheet 'Samples'), CATDS: 0.40204852474639502; n = 1
# [17] = system: NQO1; conditions: read-out: apparent Kd; compound concentrations: 100 nM and 1000 nM (sheet 'Samples'), CATDS: 0.42980166948746801; n = 1
# [18] = system: STK10; conditions: read-out: apparent Kd; compound concentrations: 100 nM and 1000 nM (sheet 'Samples'), CATDS: 0.42195435963049299; n = 1
# [19] = system: TTK; conditions: read-out: apparent Kd; compound concentrations: 100 nM and 1000 nM (sheet 'Samples'), CATDS: 0.35015598460163; n = 1
# [20] = system: SIK2; conditions: read-out: apparent Kd; compound concentrations:100 nM and 1000 nM (sheet 'Samples'); n = 1
# [21] = system: SIK3; conditions: read-out: apparent Kd; compound concentrations:100 nM and 1000 nM (sheet 'Samples'); n = 1
# [22] = system: ZAK; conditions: read-out: apparent Kd; compound concentrations:100 nM and 1000 nM (sheet 'Samples'); n = 1
# [23] = compound concentrations:100 nM and 1000 nM (sheet 'Samples')
smiles,measurement,setting,value
Cn1nc(-c2ccc(NC(=O)Nc3ccc4ccccc4c3)c(F)c2)c2cnc(NCCN3CCOCC3)nc21.O=C(O)C(F)(F)F [SB-750250-M],potency estimated from few doses,[1],1800 nM
NS(=O)(=O)c1cccc(N/C=C2\C(=O)Nc3ccc(S(=O)(=O)Cc4c(Cl)cccc4Cl)cc32)c1 [GSK398099A],potency estimated from few doses,[2],2240 nM
same,potency estimated from few doses,[3],1680 nM
same,potency estimated from few doses,[4],1720 nM
Cc1ccc(C(=O)Nc2ccc(Nc3ccnc4cc(-c5ccccn5)ccc34)cc2O)cc1.Cl [GW440146A],potency estimated from few doses,[5]; CATDS: 0.227181560235134,250 nM
same,potency estimated from few doses,[6]; CATDS: 0.17687822419951399,398 nM
same,potency estimated from few doses,[7]; CATDS: 0.18982268752043399,346 nM
same,potency estimated from few doses,[8],686 nM
same,potency estimated from few doses,"[9]; compound concentrations: 100 nM and 1000 nM (sheet 'Samples'), CATDS: 0.111910092443395",1450 nM
same,potency estimated from few doses,[10],270 nM
COc1cc2nccc(Nc3ccc(NC(=O)c4ccc(C)cc4)c(O)c3)c2cc1OC.Cl [GW440132A],potency estimated from few doses,[5]; CATDS: 0.28944129909261102,691 nM
same,potency estimated from few doses,[6]; CATDS: 0.241643180155243,986 nM
same,potency estimated from few doses,[7]; CATDS: 0.30139088079166299,643 nM
same,potency estimated from few doses,"[9]; compound concentrations: 100 nM and 1000 nM (sheet 'Samples'), CATDS: 0.19651058590933199",1640 nM
CCC(=O)Nc1cccc(Oc2nc(Nc3ccc(N4CCN(C)CC4)cc3OC)ncc2Cl)c1 [WZ4003],potency estimated from few doses,"[11]; compound concentrations: 100 nM and 1000 nM (sheet 'Samples'), CATDS: 0.18485172893482499",1600 nM
same,potency estimated from few doses,[12],760 nM
same,potency estimated from few doses,[13],371 nM
same,potency estimated from few doses,[14],643 nM
COc1cc(Nc2ccnc3ccc(C(F)(F)F)cc23)cc(OC)c1OC [GW577382X],potency estimated from few doses,"[11]; compound concentrations: 100 nM and 1000 nM (sheet 'Samples'), CATDS: 0.42692129692206698",305 nM
same,potency estimated from few doses,[15],1230 nM
same,potency estimated from few doses,[16],340 nM
C#Cc1cccc(Nc2ncnc3ccc(OCCCCNCCS(C)(=O)=O)cc23)c1 [GW680191X],potency estimated from few doses,"[11]; compound concentrations: 100 nM and 1000 nM (sheet 'Samples'), CATDS: 0.59760522623710299",804 nM
same,potency estimated from few doses,[17],1580 nM
C#Cc1cccc(Nc2ncnc3cc(OCCOC)c(OCCOC)cc23)c1.Cl [GW459135A],potency estimated from few doses,"[11]; compound concentrations: 100 nM and 1000 nM (sheet 'Samples'), CATDS: 0.61346853975848203",949 nM
same,potency estimated from few doses,[18],2060 nM
COc1cc(N2CCN(C(C)C)CC2)ccc1Nc1nc(Nc2cccc3ncccc23)c2cc[nH]c2n1 [GSK1511931A],potency estimated from few doses,"[11]; compound concentrations: 100 nM and 1000 nM (sheet 'Samples'), CATDS: 0.87402661457119502",83.9 nM
same,potency estimated from few doses,[19],1080 nM
CNS(=O)(=O)c1ccc(N(C)C)c(Nc2ncnc3cc(OC)c(OC)cc23)c1 [GSK114],potency estimated from few doses,[11]; [23],28.1 nM
same,potency estimated from few doses,[9]; [23],12.7 nM
same,potency estimated from few doses,[20],639 nM
same,potency estimated from few doses,[21],1350 nM
same,potency estimated from few doses,[22],646 nM

# Source: PMC11062922 (Nature Chemical Biology, 2023)
